Measurements taken from PubChem BioAssay (Tox21).
“And” between values parts separate entries of the source, which are not always exact repeats. Equal values may be shown once. Inconclusive results are not listed. A structure can be active in one record and inactive in another. The source made the active and inactive calls. Unless noted, calls follow the shape of the full dose curve.

Assays:
[1] = Nuclear factor erythroid 2-related factor 2/antioxidant responsive element (Nrf2/ARE) small molecule agonists: qHTS cell viability counter screen in human keratinocytes (AID 1919968; active = well fitted curve in the direction sought with a large enough effect in the repeat runs; an effect the other way counts as inactive or inconclusive; also: nearly all actives have a fitted effect of over 55% in size; also: potency is read from the fitted curve at half-maximal effect)
Procedure, shortened: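 Viability counter-screen: KeratinoSens reporter cells, DMSO-delivered compounds, 23 h at 37 C, CellTiter-Fluor fluorescence.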

[2] = Nuclear factor erythroid 2-related factor 2/antioxidant responsive element (Nrf2/ARE) small molecule agonists: luciferase reporter gene qHTS assay in human keratinocytes (AID 1919969); also: nearly all actives have a fitted effect of over 35% in size; also: potency is read from the fitted curve at half-maximal effect
[3] = biological target: Gonadotropin-releasing hormone receptor (Homo sapiens) (UniProt P30968); assay: Human gonadotropin-releasing hormone receptor (GnRHR) small molecule agonists, calcium flux assay in GnRHR-HEK293 cells (AID 1920063); also: nearly all actives have a fitted effect of over 35% in size; also: potency is read from the fitted curve at half-maximal effect
Gonadotropin-releasing hormone receptor (Homo sapiens), sequence (P30968 whole entry, looked up): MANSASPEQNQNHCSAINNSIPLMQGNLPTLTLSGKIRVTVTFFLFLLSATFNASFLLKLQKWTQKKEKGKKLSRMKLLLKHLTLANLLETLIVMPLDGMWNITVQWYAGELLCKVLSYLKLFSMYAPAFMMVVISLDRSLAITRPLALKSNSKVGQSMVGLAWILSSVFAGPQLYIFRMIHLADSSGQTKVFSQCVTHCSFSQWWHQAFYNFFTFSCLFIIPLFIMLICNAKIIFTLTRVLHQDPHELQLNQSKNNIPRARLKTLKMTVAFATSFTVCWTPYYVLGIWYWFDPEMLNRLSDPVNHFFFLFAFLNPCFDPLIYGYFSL
Procedure, shortened: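 Tox21-format agonist screen using human GnRHR-expressing HEK293 cells and a fluorescent calcium dye; kinetic 3-min fluorescence reading after compound addition, 15-point concentration series run in triplicate.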

[4] = biological target: KiSS-1 receptor (Homo sapiens) (UniProt Q969F8); assay: Human kisspeptin (KISS1R) small molecule agonists, calcium flux assay in KISS1R-HEK293 cells (AID 1920064; active = well fitted curve in the direction sought with a large enough effect in the repeat runs; an effect the other way counts as inactive or inconclusive; also: potency is read from the fitted curve at half-maximal effect)
KiSS-1 receptor (Homo sapiens), sequence (Q969F8 whole entry, looked up): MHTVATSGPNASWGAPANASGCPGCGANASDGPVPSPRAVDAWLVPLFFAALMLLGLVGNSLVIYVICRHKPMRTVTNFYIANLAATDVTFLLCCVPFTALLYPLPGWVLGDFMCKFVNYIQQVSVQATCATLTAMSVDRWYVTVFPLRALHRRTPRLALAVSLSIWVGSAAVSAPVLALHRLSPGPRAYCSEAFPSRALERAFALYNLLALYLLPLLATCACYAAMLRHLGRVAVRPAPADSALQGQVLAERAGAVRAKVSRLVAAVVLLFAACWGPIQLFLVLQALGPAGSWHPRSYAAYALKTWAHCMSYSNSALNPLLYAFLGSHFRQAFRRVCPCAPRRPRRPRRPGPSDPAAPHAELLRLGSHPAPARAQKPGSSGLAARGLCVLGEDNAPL
Procedure, shortened: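 Intracellular calcium mobilization in KISS1R-HEK293 cells was recorded by fluorescence (Ex/Em 480/540) for 3 min following compound addition to cells pre-loaded 1 h with calcium dye.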

[5] = G protein-coupled receptor (GPCR) small molecule agonists, calcium flux assay: HEK293 wild type cell line counter screen (AID 1920065); also: potency is read from the fitted curve at half-maximal effect
Procedure, shortened: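 In this agonist-mode screen, ATP is the positive control and DMSO the vehicle. Cells grow 18 h before a 1 h dye incubation at 37 C; signal is taken at Ex/Em 480/540 over 3 min.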

[6] = p53 small molecule agonists, cell-based qHTS assay with human liver microsomes: qHTS cell viability counter screen (AID 1963579); also: nearly all actives have a fitted effect of over 45% in size; also: potency is read from the fitted curve at half-maximal effect
Procedure, shortened: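 In this multiplexed counter screen, the reporter plates were subsequently treated with CellTiter-Glo so that cell viability, reflected by luminescence, could be recorded for p53RE-bla cells dosed 16 h with compounds under microsomal activation (HLM and NADPH).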

[7] = p53 small molecule agonists, cell-based qHTS assay with rat liver microsomes: qHTS cell viability counter screen (AID 1963580); also: nearly all actives have a fitted effect of over 45% in size; also: potency is read from the fitted curve at half-maximal effect
Procedure, shortened: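 p53RE-bla HCT-116 cells were exposed 16 h at 37 C to compounds with rat liver microsomes (0.5 mg/mL) and NADPH (0.5 mg/mL). Viability was measured in the same wells as ATP content by CellTiter-Glo luminescence.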

[8] = p53 small molecule agonists, cell-based qHTS assay: qHTS cell viability counter screen (AID 1963581); also: nearly all actives have a fitted effect of over 45% in size; also: potency is read from the fitted curve at half-maximal effect
Procedure, shortened: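 Compounds are pinned onto HCT-116 p53RE-bla cells and left 16 h at 37 C. Following the reporter FRET read, ATP is quantified by CellTiter-Glo luminescence after 30 min at room temperature.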

[9] = biological target: 5-hydroxytryptamine receptor 2A (Homo sapiens) (UniProt P28223); assay: 5-hydroxytryptamine receptor 2A (HTR2A) small molecule agonists, cell-based qHTS assay (AID 1963587); also: nearly all actives have a fitted effect of over 30% in size; also: potency is read from the fitted curve at half-maximal effect
5-hydroxytryptamine receptor 2A (Homo sapiens), sequence (P28223 whole entry, looked up): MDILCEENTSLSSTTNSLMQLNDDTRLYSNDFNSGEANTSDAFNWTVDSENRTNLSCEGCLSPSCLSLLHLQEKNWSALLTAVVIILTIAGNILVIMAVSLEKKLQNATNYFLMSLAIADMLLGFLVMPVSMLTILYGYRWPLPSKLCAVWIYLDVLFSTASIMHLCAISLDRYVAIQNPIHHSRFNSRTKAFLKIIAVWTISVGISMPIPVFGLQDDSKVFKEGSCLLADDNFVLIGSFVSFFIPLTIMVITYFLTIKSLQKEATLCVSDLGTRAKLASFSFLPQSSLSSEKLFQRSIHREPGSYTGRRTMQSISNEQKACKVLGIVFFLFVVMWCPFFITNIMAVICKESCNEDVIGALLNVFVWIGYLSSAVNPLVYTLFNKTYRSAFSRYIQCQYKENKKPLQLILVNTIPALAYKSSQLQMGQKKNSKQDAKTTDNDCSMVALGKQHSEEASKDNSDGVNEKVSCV
Procedure, shortened: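 CHO cells stably expressing human HTR2A, plated 18 h, loaded with calcium dye 1 h at 37 C. Agonist mode: compounds added and intracellular calcium fluorescence recorded kinetically for 2 min at 1 sec intervals.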

[10] = biological target: Muscarinic acetylcholine receptor M1 (Homo sapiens) (UniProt P11229); assay: Cholinergic receptor muscarinic 1 (CHRM1) small molecule antagonists, cell-based qHTS assay (AID 1963588); also: nearly all actives have a fitted effect of over 40% in size; also: potency is read from the fitted curve at half-maximal effect
Muscarinic acetylcholine receptor M1 (Homo sapiens), sequence (P11229 whole entry, looked up): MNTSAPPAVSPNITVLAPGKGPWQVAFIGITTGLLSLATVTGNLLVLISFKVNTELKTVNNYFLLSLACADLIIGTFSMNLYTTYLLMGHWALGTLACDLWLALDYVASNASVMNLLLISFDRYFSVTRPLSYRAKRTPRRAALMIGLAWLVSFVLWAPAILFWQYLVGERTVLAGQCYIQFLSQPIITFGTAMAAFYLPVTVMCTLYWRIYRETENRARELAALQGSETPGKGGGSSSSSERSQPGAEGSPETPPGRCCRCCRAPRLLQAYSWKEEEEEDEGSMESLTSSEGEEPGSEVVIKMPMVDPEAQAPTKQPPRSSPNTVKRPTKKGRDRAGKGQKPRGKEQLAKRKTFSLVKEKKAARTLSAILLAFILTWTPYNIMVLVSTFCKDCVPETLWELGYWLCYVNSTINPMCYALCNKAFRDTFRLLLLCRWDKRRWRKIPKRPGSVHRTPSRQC
Procedure, shortened: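 CHRM1-CHO calcium-flux assay, antagonist mode. Cells were seeded 18 h, dye-loaded 1 h at 37 C and given compound for 5 min at RT, then acetylcholine was added at 50nM. FDSS fluorescence was read 3 min; 15 concentrations, three runs.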

[11] = biological target: Muscarinic acetylcholine receptor M1 (Homo sapiens) (UniProt P11229); assay: Cholinergic receptor muscarinic 1 (CHRM1) small molecule agonists, cell-based qHTS assay (AID 1963589); also: nearly all actives have a fitted effect of over 35% in size
Procedure, shortened: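 Stable CHRM1-CHO cells (human receptor) were incubated 18 h, dye-loaded for 1 h at 37 C and exposed to test compounds for agonist activity, with calcium-dependent fluorescence followed kinetically.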

[12] = cAMP Responsive Elements (CRE) small molecule antagonists, cell-based qHTS assay (AID 1963591; active = well fitted inhibition curve with a large enough effect in the signal ratio in the repeat runs, not every such curve was filed as active; the % refers to the signal ratio)
Procedure, shortened: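 qHTS in CRE-bla HEK 293T cells: compound in DMSO, then 0.25 uM NKH477 (final), 3 h at 37 °C/5% CO2; beta-lactamase FRET read-out after 2 h substrate incubation.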

[13] = biological target: Beta-2 adrenergic receptor (Homo sapiens) (UniProt P07550); assay: Adrenergic beta2 receptor (ADRB2) small molecule antagonists, cell-based qHTS assay (AID 1963592); also: series mostly up to about 92 µM; nearly all actives have a fitted effect of over 50% in size
Beta-2 adrenergic receptor (Homo sapiens), sequence (P07550 whole entry, looked up): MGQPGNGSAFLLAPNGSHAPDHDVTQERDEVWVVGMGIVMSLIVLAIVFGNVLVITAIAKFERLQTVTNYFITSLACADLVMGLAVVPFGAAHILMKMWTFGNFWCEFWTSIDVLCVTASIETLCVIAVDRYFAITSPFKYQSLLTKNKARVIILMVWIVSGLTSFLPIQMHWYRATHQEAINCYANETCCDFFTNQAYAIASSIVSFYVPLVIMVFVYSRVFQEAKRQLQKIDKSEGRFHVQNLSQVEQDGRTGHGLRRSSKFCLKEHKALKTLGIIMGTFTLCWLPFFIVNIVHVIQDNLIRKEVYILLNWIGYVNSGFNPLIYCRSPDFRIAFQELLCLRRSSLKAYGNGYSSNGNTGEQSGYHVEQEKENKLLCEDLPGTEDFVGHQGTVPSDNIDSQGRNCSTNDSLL
Procedure, shortened: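 Cells (CHO, stable ADRB2 overexpression) incubated 18-20hr at 37C; compounds added from DMSO; agonist mix (1nM isoproterenol, 100uM IBMX, 25uM Ro-20-1724) added; 0.5hr RT; d2-cAMP and anti-cAMP-cryptate added; 1hr RT; 665/615 nm read.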

[14] = biological target: Beta-2 adrenergic receptor (Homo sapiens) (UniProt P07550); assay: Adrenergic beta2 receptor (ADRB2) small molecule agonists, cell-based qHTS assay (AID 1963593);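 also: CHO cells stably overexpressing human ADRB2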
Procedure, shortened: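 CHO cells stably over-expressing ADRB2 were plated overnight at 37C, then dosed with compounds plus a stimulation mix containing 100uM IBMX and 25uM Ro-20-1724 for 0.5hr at room temperature. cAMP was measured by HTRF competition, 1hr.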

[15] = biological target: D(2) dopamine receptor (Homo sapiens) (UniProt P14416); assay: Dopamine D2 receptor (DRD2) small molecule agonists, cell-based qHTS assay (AID 1963594); also: nearly all actives have a fitted effect of over 35% in size
D(2) dopamine receptor (Homo sapiens), sequence (P14416 whole entry, looked up): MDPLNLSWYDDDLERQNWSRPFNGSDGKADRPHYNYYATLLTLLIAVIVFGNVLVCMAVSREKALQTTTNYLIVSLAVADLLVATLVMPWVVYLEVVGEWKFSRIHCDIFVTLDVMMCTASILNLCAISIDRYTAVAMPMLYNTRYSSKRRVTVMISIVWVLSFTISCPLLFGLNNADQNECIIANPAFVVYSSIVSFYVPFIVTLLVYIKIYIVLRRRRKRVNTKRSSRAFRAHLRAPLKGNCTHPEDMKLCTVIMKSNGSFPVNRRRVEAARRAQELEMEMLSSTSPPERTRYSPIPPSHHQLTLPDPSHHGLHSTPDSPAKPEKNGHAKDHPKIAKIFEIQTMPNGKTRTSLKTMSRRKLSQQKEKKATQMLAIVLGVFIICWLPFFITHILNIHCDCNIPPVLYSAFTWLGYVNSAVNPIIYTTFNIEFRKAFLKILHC
Procedure, shortened: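 HEK293 cells stably expressing human DRD2, pre-treated with PDE inhibitor Ro20-1724 (0.1 mM final) and compound 10 min at room temperature, then stimulated with NKH477 (200nM […]) for 30 min. cAMP read by HTRF (665/620 nm).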

[16] = biological target: D(2) dopamine receptor (Homo sapiens) (UniProt P14416); assay: Dopamine D2 receptor (DRD2) small molecule antagonists, cell-based qHTS assay (AID 1963595; active = well fitted inhibition curve with a large enough effect in the signal ratio in the repeat runs, with a control signal flat; the % refers to the signal ratio; also: potency is read from the fitted curve at half-maximal effect)
Procedure, shortened: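 Antagonism was scored as restored cAMP in HEK293-DRD2 cells. These cells were stimulated with 200 nM NKH477 and 12 nM quinpirole for 30 min at room temperature, in the presence of 0.1 mM Ro20-1724.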

[17] = biological target: 5-hydroxytryptamine receptor 2A (Homo sapiens) (UniProt P28223); assay: 5-hydroxytryptamine receptor 2A (HTR2A) small molecule antagonists, cell-based qHTS assay (AID 1963586); also: nearly all actives have a fitted effect of over 45% in size; also: potency is read from the fitted curve at half-maximal effect
Procedure, shortened: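 Antagonist-mode intracellular calcium assay: DOI (4 nM) added after 5 min compound pre-incubation at room temperature to dye-loaded HTR2A-CHO cells. Fluorescence followed for 3 min, sampled every second.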

[18] = cAMP Responsive Elements (CRE) small molecule agonists, cell-based qHTS assay (AID 1963590)
Procedure, shortened: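 FRET-based beta-lactamase readout (LiveBLAzer B/G, 2 h RT) quantified CRE activation in HEK 293T CRE-bla cells after 3 h treatment with DMSO-dissolved compounds.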

[19] = p53 small molecule agonists, cell-based qHTS assay with rat liver microsomes (AID 1963578)
Procedure, shortened: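 With rat liver microsomes and NADPH present (0.5 mg/mL final each), p53RE-bla cells are treated with compound for 16 h at 37 C. LiveBLAzer detection mixture is then applied for 2 h at room temperature in the dark.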

[20] = p53 small molecule agonists, cell-based qHTS assay (AID 1963582; active = well fitted activation curve with a large enough effect in the signal ratio in the repeat runs, not every such curve was filed as active; the % refers to the signal ratio)
Procedure, shortened: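 Agonist activity was scored from beta-lactamase FRET fluorescence in p53RE-bla cells treated 16 h at 37 C with compounds in DMSO, substrate incubation being 2 h at room temperature.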

Measured: Potency

Nc1ccc(O)cc1
71.2 µM (active) and inactive: [1]
active: [2] 28.4 µM
not listed: [17] | [18] | [19] | [20]
inactive: all other assays above

COc1c(Cl)ccc(Cl)c1C(=O)O
not listed: [8] | [19] | [20]
inactive: all other assays above

CC(=O)[C@@]1(O)CC[C@H]2[C@@H]3CCC4=CC(=O)CC[C@]4(C)[C@H]3CC[C@@]21C
not listed: [9] | [10] | [11] | [12] | [17] | [19] | [20]
inactive: all other assays above

O=C(O)c1ccccc1C(c1ccc(O)cc1)c1ccc(O)cc1
not listed: [10] | [11] | [12] | [13] | [14] | [19] | [20]
inactive: all other assays above

CC(C)(Oc1ccc(CCNC(=O)c2ccc(Cl)cc2)cc1)C(=O)O
not listed: [9] | [10] | [11] | [17] | [19] | [20]
inactive: all other assays above

Nc1cccc(N)n1
not listed: [13] | [14] | [15] | [17] | [19] | [20]
inactive: all other assays above

CCN(CC)c1ccc(C(=O)c2ccccc2C(=O)O)c(O)c1
not listed: [12] | [14] | [17] | [18] | [19] | [20]
inactive: all other assays above

CCCCCCCCCCCCCC[P+](CCCC)(CCCC)CCCC
inactive and 9.42 µM (active): [10]
active: [1] 9.63 µM and 24.3 µM | [6] 45.5 µM and 20.4 µM | [7] 45.5 µM and 40.8 µM | [8] 20.3 µM and 25.7 µM | [17] 14.8 µM and 18.8 µM | [9] 21.8 µM and 54.9 µM | [16] 17.1 µM and 43.3 µM
not listed: [12] | [18] | [19] | [20]
inactive: all other assays above

Cc1ccc2oc(=O)ccc2c1
not listed: [12] | [17] | [19] | [20]
inactive: all other assays above

COC(=O)/C=C/c1ccccc1
not listed: [11] | [19] | [20]
inactive: all other assays above

OC[C@H]1O[C@@H]2O[C@H]3[C@H](O)[C@@H](O)[C@@H](O[C@H]4[C@H](O)[C@@H](O)[C@@H](O[C@H]5[C@H](O)[C@@H](O)[C@@H](O[C@H]6[C@H](O)[C@@H](O)[C@@H](O[C@H]7[C@H](O)[C@@H](O)[C@@H](O[C@H]1[C@H](O)[C@H]2O)O[C@@H]7CO)O[C@@H]6CO)O[C@@H]5CO)O[C@@H]4CO)O[C@@H]3CO
not listed: [9] | [10] | [11] | [17] | [19] | [20]
inactive: all other assays above

CCCCCCCCCCCCOCC1CO1 (stereo not given)
active: [2] 46.3 µM
not listed: [9] | [10] | [14] | [19] | [20]
inactive: all other assays above

CC/C=C\C/C=C\C/C=C\CCCCCCCC(=O)O
inactive and 20.4 µM (active): [6]
active: [2] 60.6 µM and 54.5 µM
not listed: [8] | [10] | [12] | [14] | [18] | [19] | [20]
inactive: all other assays above

Cc1ccc2n[nH]nc2c1
not listed: [5] | [16]
inactive: all other assays above

C=CCCC(=O)/C=C/C1C(C)=CCCC1(C)C (stereo not given)
active: [2] 54.5 µM
not listed: [5]
inactive: all other assays above

O=C1OC2(c3ccc(O)cc3Oc3cc(O)ccc32)c2ccccc21
inactive: [2] | [7] | [8] | [13] | [14] | [15] | [16]
active: [1] 9.44 µM | [3] 389 nM and 1.9 µM | [4] 550 nM and 2.39 µM | [5] 1.74 µM and 3.38 µM
